Results taken from PubChem BioAssay (NCATS).
Records with an inconclusive call do not appear. The source made the active and inactive calls. Unless noted, the call rests on the fitted dose curve; in most records, active means well fitted curve in the direction sought with a large enough effect; inconclusive means small, poorly fitted or top-dose-only effect, or another doubt; inactive means no such curve, though single readings can be large; an effect the other way counts as inactive or inconclusive.

Experiments:
[1] = system: Zika virus NS2B-NS3 protease (linked construct); assay: Primary screen NINDS Rhodamine qHTS for Zika virus inhibitors (AID 1347160); further: nearly all actives have a fitted effect of over 55% in size; further: potency means the concentration at half of the fitted maximal effect
Method in brief: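 Kinetic fluorescence (Ex 480 nm, Em 540 nm) over 15 min with 1.5 microM Rhodamine110 peptide and 25 nM linked protease.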

[2] = target: Calcium and integrin-binding protein 1 (Homo sapiens) (UniProt Q99828); assay: Primary qHTS for Identification of Calcium Integrin Binding Protein 1 (CIB1) Competitor (AID 1508620);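 further: GST tagged CIB1 binding a fluorescein labelled alphaIIb integrin peptide tracer; top concentration of the series differs between compounds; on the % scale 0 is the no-effect control and ±100 the full control effect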
Method in brief: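 CIB1-GST (1 uM final) and compound incubated 15 min at room temperature before adding FITC-alphaIIb peptide tracer (100 nM final). Competition for binding read by fluorescence polarization (ex 480, em 540) after another 15 min at room temperature.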

[3] = target: Luciferin 4-monooxygenase (Photinus pyralis) (UniProt P08659); assay: Primary firefly luciferase (FLuc) qHTS assay for identification of artifact compounds. (AID 1845220); further: nearly all actives have a fitted effect of over 60% in size
Method in brief: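 Cell-free, 1536-well qHTS. Buffer pH 7.6 with 0.01% Tween-20 and 0.05% BSA; 10 uM D-luciferin, 10 uM ATP; 10 nM P. pyralis luciferase; luminescence after 5 min.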

[4] = Primary fluorescence-based thiol-reactive (MSTI) qHTS assay for identification of artifact compounds. (AID 1845221); further: nearly all actives have a fitted effect of over 65% in size; further: potency means the concentration at half of the fitted maximal effect
Method in brief: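 Thiol-reactive compounds detected by quenching of 4 uM MSTI fluorescence (525/598 nm) after 1 h room-temperature dark incubation in PBS pH 7.4, 2% DMSO. qHTS titration; percent inhibition Hill-fitted against Acetyl-MSTI/MSTI controls.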

[5] = system: Nanoluciferase (engineered Oplophorus gracilirostris luciferase); assay: Primary Nanoluciferase (NLuc) qHTS assay for identification of artifact compounds. (AID 1845222); further: potency means the concentration at half of the fitted maximal effect
Method in brief: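 Compounds are pinned into diluted (1:55) conditioned medium of NLuc-expressing S16 cells and held 15 min at room temperature protected from light. Nano-Glo substrate follows, and luminescence is read 5 min later.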

[6] = system: C33A; assay: Primary qHTS to identify gynecologic anti-cancer compounds using libraries of approved drugs and bioactive compounds (AID 1345084); conditions: Gynecologic cancer cell panel viability, ATPlite luminescence, 48 h; series mostly up to 57.5 µM; further: nearly all actives have a fitted effect of over 55% in size; further: potency means the concentration at half of the fitted maximal effect
Method in brief: (§1)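 Five-point cytotoxicity, 48 h drug exposure at 37 C, 5% CO2, on cells seeded 16 h beforehand. ATP content read by ATPlite luminescence.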

[7] = system: CASKI; assay: as above; conditions: Gynecologic cancer cell panel viability, ATPlite luminescence, 48 h; series mostly up to 57.5 µM
Method in brief: as §1

[8] = system: Es-2; assay: as above; conditions: Gynecologic cancer cell panel viability, ATPlite luminescence, 48 h; series mostly up to 57.5 µM
Method in brief: as §1

[9] = system: HeLa; assay: as above; conditions: Gynecologic cancer cell panel viability, ATPlite luminescence, 48 h; series mostly up to 57.5 µM
Method in brief: as §1

[10] = system: Hek293T; assay: as above; conditions: Gynecologic cancer cell panel viability, ATPlite luminescence, 48 h, control line for the selectivity index; series mostly up to 57.5 µM
Method in brief: as §1

[11] = system: JEG-3; assay: as above; conditions: Gynecologic cancer cell panel viability, ATPlite luminescence, 48 h; series mostly up to 57.5 µM
Method in brief: as §1

[12] = system: OV90; assay: as above; conditions: Gynecologic cancer cell panel viability, ATPlite luminescence, 48 h; series mostly up to 57.5 µM
Method in brief: as §1

[13] = system: Tov-21-G; assay: as above; conditions: Gynecologic cancer cell panel viability, ATPlite luminescence, 48 h; series mostly up to 57.5 µM
Method in brief: as §1

[14] = system: Tov112D; assay: as above; conditions: Gynecologic cancer cell panel viability, ATPlite luminescence, 48 h; series mostly up to 57.5 µM
Method in brief: as §1

[15] = target: Glutathione peroxidase 1 (Homo sapiens) (UniProt P07203); assay: Primary qHTS Assay for Inhibitors of Recombinant Selenoprotein Glutathione Peroxidase 1 (GPX1) (AID 1845191); further: nearly all actives have a fitted effect of over 65% in size
Method in brief: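 10 nM GPX1 + cpd, 30 min RT; start w/ 1 mM GSH, 0.5 mM cumene hydroperoxide, 0.5 mM NADPH, 100 nM GR, 0.01% BSA; buffer 50 mM Tris-HCl pH 7.5, 2 mM EDTA, 150 mM NaCl; Fl 340/450, 0 & 15 min.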

[16] = target: Phospholipid hydroperoxide glutathione peroxidase GPX4 (Homo sapiens) (UniProt P36969); assay: Primary qHTS Assay for Inhibitors of Recombinant Selenoprotein Glutathione Peroxidase 4 (GPX4) (AID 1845192); conditions: outcome: dose series up to 50 µM unless noted; further: nearly all actives have a fitted effect of over 65% in size
Method in brief: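 NADPH consumption, followed by fluorescence at 340/450 nm between 0 and 15 min, reports GPX4 activity via coupled glutathione reductase (100 nM). Enzyme 200 nM was pre-exposed to compound 30 min; 0.5 mM cumene hydroperoxide and 1 mM GSH served as substrates.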

[17] = P-glycoprotein substrates identified in KB-8-5-11 adenocarcinoma cell line, qHTS therapeutic library screen (AID 1346987); further: potency means the concentration at half of the fitted maximal effect; nearly all actives have a fitted effect of over 65% in size
Method in brief: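 P-gp-mediated resistance screen: KB-8-5-11 cells treated 72 h with compounds in dose-response. CellTiter-Glo viability.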

[18] = Primary qHTS for inhibitors of nuclear receptor binding SET domain protein 2 (NSD2) in an isogenic RCH-ACV NSD2 p.E1099K mutant (9B) (AID 1645876); further: nearly all actives have a fitted effect of over 70% in size; further: potency means the concentration at half of the fitted maximal effect
[19] = Primary qHTS for inhibitors of nuclear receptor binding SET domain protein 2 (NSD2) in an RCH-ACV wild type WT cells (2C) (AID 1645877); further: nearly all actives have a fitted effect of over 70% in size; further: potency means the concentration at half of the fitted maximal effect
[20] = qHTS drug screen for cell cycle checkpoint inhibitors in PARPi-resistant BRCA-mutant ovarian cancer cell lines. (AID 1963452; calls by dose curve); conditions: PEO1/OlaR viability, CellTiter-Glo luminescence, 96 h, stronger effect = lower value
Method in brief: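 PEO1, PEO4 and PEO1/OlaR ovarian cancer cells, 600 per well, exposed 96 h at 37C to a dilution series. Viability read by CellTiter-Glo luminescence, normalized to DMSO and empty wells; activity summarized as Z-AUC.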

Chain of Glutathione peroxidase 1 (Homo sapiens) (P07203 whole entry, looked up): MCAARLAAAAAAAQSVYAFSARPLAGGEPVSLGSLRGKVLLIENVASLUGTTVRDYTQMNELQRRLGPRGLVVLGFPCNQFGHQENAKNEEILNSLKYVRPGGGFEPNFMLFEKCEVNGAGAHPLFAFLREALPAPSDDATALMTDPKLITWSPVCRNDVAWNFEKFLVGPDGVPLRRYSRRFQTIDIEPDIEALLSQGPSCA
Chain of Phospholipid hydroperoxide glutathione peroxidase GPX4 (Homo sapiens) (P36969 whole entry, looked up): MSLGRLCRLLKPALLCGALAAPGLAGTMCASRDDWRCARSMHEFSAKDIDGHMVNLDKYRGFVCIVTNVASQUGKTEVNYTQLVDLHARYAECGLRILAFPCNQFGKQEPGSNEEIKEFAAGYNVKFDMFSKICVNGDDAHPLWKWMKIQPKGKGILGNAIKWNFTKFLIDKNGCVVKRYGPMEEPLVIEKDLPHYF
Chain of Calcium and integrin-binding protein 1 (Homo sapiens) (Q99828 whole entry, looked up): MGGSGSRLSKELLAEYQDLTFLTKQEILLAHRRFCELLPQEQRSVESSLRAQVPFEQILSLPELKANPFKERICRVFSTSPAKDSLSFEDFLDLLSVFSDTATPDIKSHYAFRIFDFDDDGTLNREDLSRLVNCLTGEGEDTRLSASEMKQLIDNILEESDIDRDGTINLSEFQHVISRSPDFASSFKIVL

CN(Cc1ccc(C(=O)O)cc1)c1ccc(OCc2c(-c3c(Cl)cccc3Cl)noc2C2CC2)nc1C(F)(F)F
inactive: outcome [2] | Potency [3] | Potency [4] | Potency [5] | Potency [6] | Potency [7] | Potency [8] | Potency [9] | Potency [10] | Potency [11] | Potency [12] | Potency [13] | Potency [14]
active: Potency [1] 2.51 µM

CC1=CC(=O)[C@@]2(C(C)C)C[C@@H]12
inactive: outcome [2] | Potency [15] | Potency [16] | Potency [3] | Potency [6] | Potency [7] | Potency [8] | Potency [12] | Potency [13] | Potency [14]
active: Potency [1] 3.16 µM

CC1CCN(c2cc(NC(=O)c3ccccc3)ncn2)CC1
inactive: Potency [1] | outcome [2] | Potency [15] | Potency [4] | Potency [5] | Potency [6] | Potency [7] | Potency [8] | Potency [9] | Potency [10] | Potency [11] | Potency [12] | Potency [13] | Potency [14]
active: Potency [17] 16.4 µM

O=C(Nc1cccc(C(F)(F)F)c1)c1ccccc1NCc1ccncc1
inactive: Potency [3] | Potency [4] | Potency [5] | Potency [6] | Potency [7] | Potency [9] | Potency [11] | Potency [12] | Potency [13]

CC(C)c1ccc(NC(=O)C(c2ccccc2)N(C)C(=O)Cc2c[nH]c3ccccc23)cc1 (stereo unspecified)
active: Potency [18] 20.5 µM | Potency [19] 20.5 µM
inactive: outcome [2] | Potency [15] | Potency [16] | Potency [4] | Potency [5] | Potency [6] | Potency [7] | Potency [8] | Potency [9] | Potency [10] | Potency [11] | Potency [12] | Potency [13] | Potency [14]

COc1ccc(NS(=O)(=O)c2sc3ccc(Cl)cc3c2C)cc1N1CCNCC1
active: Potency [18] 20.5 µM | Potency [19] 12.9 µM
inactive: Potency [1] | outcome [2] | Potency [15] | Potency [16] | Potency [6] | Potency [7] | Potency [8] | Potency [9] | Potency [10] | Potency [11] | Potency [12] | Potency [13] | Potency [14]

CNc1nc(-c2ccc3c(N)n[nH]c3c2)cc(N2CC(C(=O)NC3CCCCC3)CCC2C)n1 (stereo unspecified)
active: Potency [18] 0.578 µM | Potency [19] 1.15 µM
inactive: Potency [1] | outcome [2] | Potency [15] | Potency [16] | Potency [3] | Potency [6] | Potency [7] | Potency [8] | Potency [9] | Potency [14]

CN[C@@H]1[C@@H](O)[C@@H](O[C@@H]2[C@@H](O)[C@H](O[C@H]3O[C@@H]([C@@H](C)NC)CC[C@H]3N)[C@@H](N)C[C@H]2N)OC[C@]1(C)O
inactive: Potency [18] | Potency [19] | Potency [16] | Potency [3] | Potency [5] | Potency [6] | Potency [7] | Potency [8] | Potency [9] | Potency [10] | Potency [11] | Potency [12] | Potency [13] | Potency [14]

COc1ccc2c(c1)CN(C(=O)CCN1CCC(Cc3ccccc3)CC1)CCS2
active: Potency [17] 6.32 µM | Potency [18] 11.2 µM | Potency [19] 10 µM | Potency [12] 6.31 µM
inactive: Potency [1] | outcome [2] | Potency [15] | Potency [3] | Potency [4] | Potency [5] | Potency [6] | Potency [7] | Potency [8] | Potency [9] | Potency [10] | Potency [11] | Potency [13] | Potency [14]

CCOC(=O)CCC(=O)O[C@H]1[C@H](O[C@@H]2[C@@H](C)[C@H](O[C@H]3C[C@@](C)(OC)[C@@H](O)[C@H](C)O3)[C@@H](C)C(=O)O[C@H](CC)[C@@](C)(O)[C@H](O)[C@@H](C)C(=O)[C@H](C)CC2(C)O)O[C@H](C)C[C@@H]1N(C)C (stereo partly specified)
inactive: Potency [1] | outcome [2] | Potency [18] | Potency [19] | Potency [15] | Potency [16] | Potency [4] | Potency [5] | Potency [6] | Potency [7] | Potency [8] | Potency [9] | Potency [10] | Potency [11] | Potency [12] | Potency [13] | Potency [14]

CC(=O)N1c2ccc(-c3ccc(C(=O)O)cc3)cc2C(Nc2ccc(Cl)cc2)CC1C (stereo unspecified)
inactive: outcome [2] | Potency [4] | Potency [5] | Potency [6] | Potency [10]
active: Potency [1] 8.91 µM | Potency [18] 0.0325 µM | Potency [19] 0.0205 µM | Potency [13] 2.24 µM

CCC(=O)Nc1cccc(Oc2nc(Nc3ccc(N4CCN(C)CC4)cc3OC)ncc2Cl)c1
inactive: Potency [1] | outcome [2] | Potency [15] | Potency [16] | Potency [3] | Z-AUC [20] -0.15 | Potency [6] | Potency [7] | Potency [8] | Potency [9] | Potency [10] | Potency [11] | Potency [12] | Potency [14]
0.187: Z-AUC ([20]; measured here: PEO1 parental Z-AUC)
active: Potency [17] 16.4 µM | Potency [18] 16.3 µM | Potency [19] 14.5 µM | Potency [4] 1.89 µM
0.383: Z-AUC ([20]; measured here: PEO4 Z-AUC)

CCCCc1nc(C)c(CC(=S)N(C)C)c(=O)n1Cc1ccc(-c2ccccc2-c2nn[nH]n2)cc1
inactive: outcome [2] | Potency [18] | Potency [19] | Potency [16] | Potency [3] | Potency [4] | Potency [6] | Potency [7] | Potency [8] | Potency [9] | Potency [10] | Potency [11] | Potency [12] | Potency [13] | Potency [14]
active: Potency [5] 16.9 µM
